Results reported in PubChem BioAssay (NCATS).
Results filed as inconclusive are left out. Calls of active or inactive are those of the source. Unless noted, the call rests on the fitted dose curve; in most records, active means well fitted curve in the direction sought with a large enough effect; inconclusive means small, poorly fitted or top-dose-only effect, or another doubt; inactive means no such curve, though single readings can be large; an effect the other way counts as inactive or inconclusive.

Columns and labels:
[1] = AP1 Signaling Pathway (AID 357; active means well fitted curve in either direction with a large enough effect, not every such curve was filed as active;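 further: ME-180 reporter cells stimulated with EGF at its EC50 level; on the % scale 0 is the no-effect control and ±100 the full control effect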); details: ME-180 (cervical carcinoma) AP-1-bla reporter, EGF-induced, beta-lactamase ratio, 5 h; at 38 µM (top of the series)
In short: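 Titration-series screen for positive or negative modulators of EC50 EGF-induced signaling in ME-180 cells carrying an AP-1-driven beta-lactamase reporter. After 5 hours at 37 degrees Celsius, CCF4 460nm/530nm emission ratio gave %Activity; AC50 values derived.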

[2] = NFAT Signaling Pathway (AID 444; active means well fitted curve in either direction with a large enough effect, not every such curve was filed as active;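 further: carbachol stimulus at about its EC50 of 1 µM final; on the % scale 0 is the no-effect control and ±100 the full control effect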); details: Jurkat NFAT-bla M1, carbachol, beta-lactamase ratio, 5 h; at 38 µM (top of the series)
In short: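 Jurkat cells carrying an NFAT-driven β-lactamase reporter and co-transfected muscarinic M1 receptor were treated with compound plus carbachol (1 uM final, an EC50 level) for 5 h at 37 °C. CCF4 loading followed for 1 h at RT; 460/530 nm ratio gave %activity.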

[3] = target: Glucocorticoid receptor (Homo sapiens) (UniProt P04150); assay: GR-GFP Redistribution (AID 450;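 active means compounds whose dose series gives a full or clear partial fitted curve of increased nuclear translocation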; further: potency means the concentration at half of the fitted maximal effect); details: U2OS GR-GFP nuclear translocation, laser cytometry, 2 h
Glucocorticoid receptor (Homo sapiens), sequence (P04150 whole entry, looked up, the tested form may be a part): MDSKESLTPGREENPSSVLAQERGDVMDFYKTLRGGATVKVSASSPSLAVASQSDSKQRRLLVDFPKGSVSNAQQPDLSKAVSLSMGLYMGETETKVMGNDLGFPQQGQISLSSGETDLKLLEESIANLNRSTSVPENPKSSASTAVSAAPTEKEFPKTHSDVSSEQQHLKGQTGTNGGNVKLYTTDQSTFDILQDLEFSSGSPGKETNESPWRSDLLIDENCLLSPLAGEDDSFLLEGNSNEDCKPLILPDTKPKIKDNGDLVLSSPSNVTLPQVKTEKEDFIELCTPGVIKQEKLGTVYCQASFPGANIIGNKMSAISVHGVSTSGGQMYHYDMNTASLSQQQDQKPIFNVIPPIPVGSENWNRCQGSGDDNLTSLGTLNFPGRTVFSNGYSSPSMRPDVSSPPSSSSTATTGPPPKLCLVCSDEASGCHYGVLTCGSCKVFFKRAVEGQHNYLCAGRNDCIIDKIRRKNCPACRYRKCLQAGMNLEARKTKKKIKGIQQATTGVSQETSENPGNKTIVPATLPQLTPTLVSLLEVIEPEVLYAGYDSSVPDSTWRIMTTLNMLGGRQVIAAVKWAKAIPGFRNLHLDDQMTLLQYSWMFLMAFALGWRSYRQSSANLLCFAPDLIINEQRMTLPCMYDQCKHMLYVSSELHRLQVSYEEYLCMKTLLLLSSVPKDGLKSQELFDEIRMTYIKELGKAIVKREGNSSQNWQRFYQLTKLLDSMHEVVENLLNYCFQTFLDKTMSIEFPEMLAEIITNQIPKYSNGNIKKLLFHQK

[4] = target: Glucocorticoid receptor (Homo sapiens) (UniProt P04150); assay: GR-EFC Redistribution (AID 451; calls by dose curve; further: potency means the concentration at half of the fitted maximal effect); details: CHO-K1 GR-EFC translocation, beta-gal luminescence, 2 h
In short: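 CHO-K1 cells stably expressing nuclear-localized β-gal enzyme acceptor and GR fused C-terminally to the enzyme donor fragment; ligand-driven nuclear translocation restores β-gal by complementation. Compounds titrated up to 46 uM final, 2 h at 37 °C; luminescence read.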

[5] = target: Mitogen-activated protein kinase 10 (Mus musculus) (UniProt Q61831); assay: JNK3 AlphaScreen Assay (AID 530; active means well fitted curve in either direction with a large enough effect, not every such curve was filed as active;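 further: kinase came from lysate of stimulated human HepG2 cells; signal reports phosphorylation of biotinylated GST-cJun 1-79 at Ser73 with 10 µM ATP; on the % scale 0 is the no-effect control and ±100 the full control effect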)
In short: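 JNK3 came from HepG2 lysates pre-activated with IL-1beta and TNF-alpha and phosphorylated biotinylated GST-cJun (1-79) at 10 uM ATP, pH 7.6, room temperature. Compounds were titrated. AlphaScreen signal used anti-phospho-cJun (Ser73) antibody.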

[6] = target: 3',5'-cyclic-AMP phosphodiesterase 4B (Homo sapiens) (UniProt Q07343); assay: qHTS Assay for Inhibitors of PDE-IV (AID 607; active means well fitted activation curve with a large enough effect in the main read-out, with a control signal flat, not every such curve was filed as active; further: % of control where 0% means no effect)
3',5'-cyclic-AMP phosphodiesterase 4B (Homo sapiens), sequence (Q07343 whole entry, looked up): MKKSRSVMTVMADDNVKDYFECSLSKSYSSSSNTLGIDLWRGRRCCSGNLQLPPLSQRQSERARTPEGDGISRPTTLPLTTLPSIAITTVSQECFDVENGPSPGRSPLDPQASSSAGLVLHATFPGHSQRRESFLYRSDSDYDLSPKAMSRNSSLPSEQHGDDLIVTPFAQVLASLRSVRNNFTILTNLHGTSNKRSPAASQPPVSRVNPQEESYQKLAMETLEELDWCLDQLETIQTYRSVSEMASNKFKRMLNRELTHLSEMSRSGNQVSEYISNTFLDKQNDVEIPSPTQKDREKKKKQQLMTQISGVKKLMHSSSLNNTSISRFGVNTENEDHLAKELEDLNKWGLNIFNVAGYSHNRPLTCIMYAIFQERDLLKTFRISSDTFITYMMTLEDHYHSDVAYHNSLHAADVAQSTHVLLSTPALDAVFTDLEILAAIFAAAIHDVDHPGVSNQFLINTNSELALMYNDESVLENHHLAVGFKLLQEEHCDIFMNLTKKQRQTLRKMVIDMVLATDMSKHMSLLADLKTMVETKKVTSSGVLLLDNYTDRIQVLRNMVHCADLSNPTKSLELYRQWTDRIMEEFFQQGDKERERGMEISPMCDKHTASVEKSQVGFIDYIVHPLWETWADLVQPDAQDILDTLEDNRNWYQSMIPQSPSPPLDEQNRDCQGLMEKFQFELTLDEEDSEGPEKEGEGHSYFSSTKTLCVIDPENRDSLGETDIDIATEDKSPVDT
In short: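 ACTOne HEK293 cells carry a modified cAMP-gated CNG channel and express endogenous PDE4; plated 1000 cells/well, compounds up to 22.9 uM final. Membrane-potential dye fluorescence (ex 535/em 590) was read; parental cells received 10 uM forskolin + 100 uM RO 20-1724.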

[7] = target: Guanine nucleotide-binding protein G(i) subunit alpha-1 (Homo sapiens) (UniProt P63096); assay: qHTS Assay for Inhibitors of RGS12 GoLoco Motif Activity (Green Fluorophore) (AID 879);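 further: 0% = labeled peptide with Gαi1 and full inhibition = labeled peptide alone without protein; negative values mean loss of peptide binding seen as reduced polarization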
Guanine nucleotide-binding protein G(i) subunit alpha-1 (Homo sapiens), sequence (P63096 whole entry, looked up): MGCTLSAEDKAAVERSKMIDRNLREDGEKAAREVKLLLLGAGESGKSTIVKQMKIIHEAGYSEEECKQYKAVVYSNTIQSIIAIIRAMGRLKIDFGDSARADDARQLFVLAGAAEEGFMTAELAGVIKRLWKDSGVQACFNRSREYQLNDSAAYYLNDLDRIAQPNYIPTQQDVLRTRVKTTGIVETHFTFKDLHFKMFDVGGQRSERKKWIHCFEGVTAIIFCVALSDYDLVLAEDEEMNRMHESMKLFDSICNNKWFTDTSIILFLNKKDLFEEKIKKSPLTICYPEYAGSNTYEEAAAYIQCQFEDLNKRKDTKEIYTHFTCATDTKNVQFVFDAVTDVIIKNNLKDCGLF
In short: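 Fluorescence polarization assay: 50 nM Gαi1 with 10 nM FITC-labeled RGS12 GoLoco peptide in 10 mM Tris pH 7.5, 150 mM NaCl, 0.1 mM GDP, 0.05% NP40, 10 min at room temperature with compound.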

[8] = target: Cytochrome P450 2D6 (Homo sapiens) (UniProt P10635); assay: qHTS Assay for Inhibitors and Substrates of Cytochrome P450 2D6 (AID 891); further: potency means the concentration at half of the fitted maximal effect; nearly all actives have a fitted effect of over 60% in size
Cytochrome P450 2D6 (Homo sapiens), sequence (P10635 whole entry, looked up): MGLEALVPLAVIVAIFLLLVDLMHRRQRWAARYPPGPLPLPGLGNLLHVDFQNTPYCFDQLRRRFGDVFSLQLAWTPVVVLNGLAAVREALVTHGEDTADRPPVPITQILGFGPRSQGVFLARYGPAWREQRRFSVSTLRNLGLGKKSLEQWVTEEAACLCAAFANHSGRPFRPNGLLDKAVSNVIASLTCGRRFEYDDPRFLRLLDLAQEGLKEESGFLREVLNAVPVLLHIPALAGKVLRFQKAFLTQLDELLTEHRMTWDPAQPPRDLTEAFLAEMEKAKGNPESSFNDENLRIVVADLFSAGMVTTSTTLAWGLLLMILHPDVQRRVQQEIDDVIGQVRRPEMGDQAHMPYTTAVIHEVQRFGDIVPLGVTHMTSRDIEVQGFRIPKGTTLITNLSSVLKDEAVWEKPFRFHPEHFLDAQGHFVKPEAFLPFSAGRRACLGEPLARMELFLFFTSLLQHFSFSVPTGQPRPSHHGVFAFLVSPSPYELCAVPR
In short: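 Human CYP2D6 (5 nM) with 30 uM Luciferin-ME EGE (at Km) in 100 mM KPO4, compound preincubated 10 min, then NADPH regeneration system for 60 min at room temperature. Luciferin read by luminescence; normalized to 1.43 uM quinidine.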

[9] = qHTS Assay for Identification of Small Molecule Agonists for Thrombopoietin (TPO) Signaling Pathway (AID 917); further: on the % scale 0 is the no-effect control and ±100 the full control effect
In short: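 Luminescence from a Glycoprotein IIb promoter–driven luciferase reporter served as read-out in murine Ba/F3 cells carrying the human TPO receptor. Cells, deprived of IL-3 overnight, received compounds with 26 pM TPO and were incubated 24 hrs at 37 C.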

[10] = target: Muscarinic acetylcholine receptor M1 (Rattus norvegicus) (UniProt P08482); assay: qHTS Assay for Antagonists of Acetylcholine Muscarinic M1 Receptor: Kinetic Measurement of Intracellular Calcium Response (AID 943);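 further: Fluo-4 calcium signal as peak divided by basal fluorescence over 4 min; nearly all actives have a fitted effect of over 75% in size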
Muscarinic acetylcholine receptor M1 (Rattus norvegicus), sequence (P08482 whole entry, looked up): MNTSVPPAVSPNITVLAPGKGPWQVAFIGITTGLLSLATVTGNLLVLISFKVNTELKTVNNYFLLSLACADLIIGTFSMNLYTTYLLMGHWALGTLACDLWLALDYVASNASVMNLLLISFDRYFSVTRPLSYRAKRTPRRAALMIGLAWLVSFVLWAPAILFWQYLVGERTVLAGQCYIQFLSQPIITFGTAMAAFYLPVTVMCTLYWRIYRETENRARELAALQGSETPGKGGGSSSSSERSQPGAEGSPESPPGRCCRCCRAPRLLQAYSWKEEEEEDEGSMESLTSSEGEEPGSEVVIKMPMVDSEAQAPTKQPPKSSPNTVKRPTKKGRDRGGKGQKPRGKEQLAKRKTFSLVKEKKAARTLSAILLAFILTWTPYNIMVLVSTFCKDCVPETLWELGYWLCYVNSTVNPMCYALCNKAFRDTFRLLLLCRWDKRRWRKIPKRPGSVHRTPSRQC
In short: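 CHO cells stably expressing rat M1 were loaded with no-wash Fluo-4 dye for 1 h at 37C, pre-incubated 10 min with compound, then challenged with EC80 carbachol (100 nM final); kinetic calcium read 4 min, peak/basal ratio.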

[11] = target: Muscarinic acetylcholine receptor M1 (Rattus norvegicus) (UniProt P08482); assay: qHTS Assay for Antagonists of Acetylcholine Muscarinic M1 Receptor: Measurement of IP-One Response (AID 944); further: nearly all actives have a fitted effect of over 75% in size
In short: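 CHO cells expressing rat M1 receptor, recovered overnight, were pre-incubated 10 min with compound, then stimulated 30 min with carbachol at EC80 (200 nM) in LiCl-containing buffer, pH 7.4. IP1 accumulation was read by HTRF (620/665 nm).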

[12] = target: Pyruvate kinase (Leishmania mexicana) (UniProt Q27686); assay: qHTS Validation Assay for Inhibitors of Leishmania Mexicana Pyruvate Kinase (AID 945);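 further: 0% = DMSO only neutral control wells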
Pyruvate kinase (Leishmania mexicana), sequence (Q27686 2-499 E452W): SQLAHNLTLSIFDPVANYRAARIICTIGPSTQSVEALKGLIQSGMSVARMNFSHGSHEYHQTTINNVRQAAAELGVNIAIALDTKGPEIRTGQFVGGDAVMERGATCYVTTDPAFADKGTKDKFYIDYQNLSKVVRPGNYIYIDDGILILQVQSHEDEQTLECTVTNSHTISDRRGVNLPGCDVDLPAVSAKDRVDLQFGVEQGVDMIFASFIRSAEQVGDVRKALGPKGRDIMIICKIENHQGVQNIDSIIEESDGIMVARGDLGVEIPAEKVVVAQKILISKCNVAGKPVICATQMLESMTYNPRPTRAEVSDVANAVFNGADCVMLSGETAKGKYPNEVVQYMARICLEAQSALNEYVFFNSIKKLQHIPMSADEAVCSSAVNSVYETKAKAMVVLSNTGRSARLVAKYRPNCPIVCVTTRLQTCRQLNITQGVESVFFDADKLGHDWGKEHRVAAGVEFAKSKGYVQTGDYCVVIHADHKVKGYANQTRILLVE
In short: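 The enzyme is a highly purified E451W mutant of LmPYK used at 0.2 nM. It converts 0.5 mM PEP and 0.1 mM ADP over 1 h at room temperature; product ATP is quantified by luciferase luminescence relative to DMSO controls.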

[13] = target: Pyruvate kinase PKM (Homo sapiens) (UniProt P14618); assay: qHTS Assay for Activators of Human Muscle Pyruvate Kinase (AID 954; active means well fitted curve in the direction sought with a large enough effect, not every such curve was filed as active;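 further: 0% = uninhibited enzyme and -100% = no enzyme or full thiadiazolimine inhibition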)
Pyruvate kinase PKM (Homo sapiens), sequence (P14618 whole entry, looked up): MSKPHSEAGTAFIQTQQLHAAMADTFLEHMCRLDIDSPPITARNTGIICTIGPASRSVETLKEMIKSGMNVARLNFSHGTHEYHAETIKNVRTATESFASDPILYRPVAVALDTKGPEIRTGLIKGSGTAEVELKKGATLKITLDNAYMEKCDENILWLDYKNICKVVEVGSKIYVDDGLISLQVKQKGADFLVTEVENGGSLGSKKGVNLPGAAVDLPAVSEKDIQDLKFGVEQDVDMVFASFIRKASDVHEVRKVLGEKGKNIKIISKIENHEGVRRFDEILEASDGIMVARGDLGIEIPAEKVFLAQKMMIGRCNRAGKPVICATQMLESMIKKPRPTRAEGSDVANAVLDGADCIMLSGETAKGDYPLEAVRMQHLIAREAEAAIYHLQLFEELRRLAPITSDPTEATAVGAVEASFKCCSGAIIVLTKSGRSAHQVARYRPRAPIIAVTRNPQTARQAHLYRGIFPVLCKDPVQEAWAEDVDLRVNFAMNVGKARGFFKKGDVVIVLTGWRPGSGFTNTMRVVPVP
In short: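 Luminescence from a luciferase ATP-detection/stop reagent reported PKM2 activity. Reactions contained 0.1 nM purified human enzyme, 0.5 mM PEP, 0.1 mM ADP and 7 mM MgCl2 at pH 7.2, run 1 h at RT.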

[14] = target: Alpha-galactosidase A (Homo sapiens) (UniProt P06280); assay: Counterscreen for Glucocerebrosidase Inhibitors: qHTS Assay for Human alpha-Galactosidase at pH 4.5 (AID 992); further: 0% is about no effect
Alpha-galactosidase A (Homo sapiens), sequence (P06280 whole entry, looked up): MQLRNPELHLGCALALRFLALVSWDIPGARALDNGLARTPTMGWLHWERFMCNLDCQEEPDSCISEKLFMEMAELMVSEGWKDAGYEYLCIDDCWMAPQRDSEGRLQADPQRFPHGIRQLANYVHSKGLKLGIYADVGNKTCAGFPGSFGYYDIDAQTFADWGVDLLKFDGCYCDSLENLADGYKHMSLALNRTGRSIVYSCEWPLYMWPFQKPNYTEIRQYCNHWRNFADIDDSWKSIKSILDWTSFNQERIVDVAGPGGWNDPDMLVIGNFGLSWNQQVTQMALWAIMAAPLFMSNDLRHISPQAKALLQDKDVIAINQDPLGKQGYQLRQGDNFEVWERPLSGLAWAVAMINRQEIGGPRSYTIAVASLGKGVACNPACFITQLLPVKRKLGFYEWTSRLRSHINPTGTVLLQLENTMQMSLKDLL
In short: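 Enzyme at 2 nM final was combined with compound (0.7 nM to 77 uM) and 80 uM 4-methylumbelliferyl alpha-D-galactopyranoside in 50 mM citric acid, 0.005% Tween-20, pH 4.5. After 20 min at room temperature, fluorescence was read (Ex 365/Em 440 nm); AC50 came from Hill fits.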

[15] = target: alpha-glucosidase (Oryza sativa, rice) (UniProt Q653V4); assay: Counterscreen for Glucocerebrosidase Inhibitors: qHTS Assay for Rice alpha-Glucosidase at pH 5.0 (AID 997);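 further: 0% = full activity with enzyme and -100% = basal without enzyme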
In short: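 Rice alpha-glucosidase (4 nM final) with 400 uM 4-methylumbelliferyl-alpha-D-glucopyranoside in citrate buffer pH 5.0, 20 min at room temperature, stopped at pH 10; fluorescence 365/440 nm, compounds 0.7 nM–77 uM, AC50 from Hill fits.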

[16] = qHTS Assay for Lipid Storage Modulators (AID 1519; calls by dose curve); details: Drosophila S3 cells, BODIPY lipid droplet/cell ratio, laser cytometry, cells loaded with oleic acid
In short: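 Cells seeded at 5,000 per well were treated with compounds over a concentration series and loaded with oleic acid (400 uM, as added). Lipid droplet fluorescence (488 nm excitation, 500-530 nm channel) was read by laser-scanning cytometry and normalized to 20 uM Triacsin C.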

[17] = target: DNA dC->dU-editing enzyme APOBEC-3G (Homo sapiens) (UniProt Q9HC16); assay: qHTS for inhibitors of Vif-A3G interactions: Validation (AID 588379); further: 0% is about no effect
DNA dC->dU-editing enzyme APOBEC-3G (Homo sapiens), sequence (Q9HC16 whole entry, looked up): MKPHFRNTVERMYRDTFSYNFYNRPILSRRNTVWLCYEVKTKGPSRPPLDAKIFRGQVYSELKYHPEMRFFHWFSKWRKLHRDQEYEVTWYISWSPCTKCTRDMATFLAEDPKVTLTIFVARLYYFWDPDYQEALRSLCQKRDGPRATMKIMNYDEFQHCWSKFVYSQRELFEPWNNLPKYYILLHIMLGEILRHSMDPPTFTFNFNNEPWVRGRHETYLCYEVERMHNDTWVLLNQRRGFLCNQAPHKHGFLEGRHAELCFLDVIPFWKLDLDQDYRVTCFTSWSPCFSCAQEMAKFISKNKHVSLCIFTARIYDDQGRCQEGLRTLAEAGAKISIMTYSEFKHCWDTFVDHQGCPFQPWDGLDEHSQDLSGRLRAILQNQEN
In short: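 HeLa cells stably expressing Vif and A3G-eYFP, 700 cells/well, incubated overnight at 37 deg C, then exposed to compound overnight at 37 deg C. Inhibition of Vif-mediated degradation read as increased yellow fluorescence (Ex 488/Em 500-530) by laser-scanning cytometry.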

[18] = test system: Zika virus NS2B-NS3 protease; assay: Primary screen GU AMC qHTS for Zika virus inhibitors (AID 1347154);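 further: 0% = no-inhibitor control and -100% = no-enzyme control; nearly all actives have a fitted effect of over 70% in size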
In short: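 Unlinked Zika NS2B hydrophilic domain/NS3 protease domain noncovalent complex (25 nM final) in 10 mM Tris-HCl pH 8.0, 0.01% Tween 20, with AMC peptide substrate. Fluorescence (ex 340, em 450 nm) change over 15 min, room temperature; percent inhibition fitted to 4-parameter Hill equation.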

[19] = Counterscreen qHTS for small molecule stabilizers of the endoplasmic reticulum resident proteome: GLuc-NoTag assay (AID 1508627);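 further: SH-SY5Y cells given compound then 100 nM thapsigargin to empty ER calcium; 0% = thapsigargin alone and -100% = DMSO vehicle control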
In short: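 SH-SY5Y cells stably expressing constitutively secreted GLuc (no SERCaMP tag) were pre-incubated 5 h, treated with compound for 19 h, then 100 nM thapsigargin for 4 h at 37C; medium GLuc read by coelenterazine luminescence.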

[20] = Cell Viability qHTS for small molecule stabilizers of the endoplasmic reticulum resident proteome (AID 1508629); details: cell viability counter-screen, 100 nM thapsigargin for final 4 h

C[C@]12CC3CC(N)(C1)C[C@@](C)(C3)C2
inactive: activity change, negative = inhibition [1] 19.1% | activity change, negative = inhibition [2] -5.02% | Potency [3] > 46 µM | Potency [4] > 46 µM | Potency [5] | Potency [6] | outcome [7] | Potency [9] | Potency [10] | Potency [11] | Potency [12] | outcome [13] | outcome [14] | outcome [15] | activity change, negative = inhibition ([16]; at 57.5 µM (top of the series)) -0.0594% | Potency [17] | Potency [18] | Potency [19] | max response [20] -0.737%
-26.5%: max response ([16]; measured here: lipid channel max response)
-24.5%: max response ([16]; measured here: cell count channel max response)
active: Potency [8] 0.316 µM
